Test results published in PubChem BioAssay (NCI).
The panel holds about 79,000 compounds, 15% with a hit somewhere; the sample as a whole holds those more often. Unmarked numbers belong to inactive results. Active and inactive are the calls of the source. Cut-off read from the data, not from the text of the source: active = growth inhibition above about 70%; inactive = the rest.

Experiment: NCI Yeast Anticancer Drug Screen. Data for the rad14 strain (AID 159);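 note: 0% = growth of vehicle-treated control cultures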
Conditions: S. cerevisiae rad14 strain growth inhibition, hits give high values
Experimental: Growth inhibition of yeast strains with defined genetic alterations is measured as a screen for potential anti-cancer activity. Selected strains with alterations in DNA damage repair or cell cycle control were exposed to compounds and growth inhibition was measured relative to vehicle treated controls. The strain used in this assay is rad14

SMILES | growth inhibition (at 1.2 µM) [%] | growth inhibition (at 3.7 µM) [%] | growth inhibition (at 11.0 µM) [%] | growth inhibition (at 33.0 µM) | growth inhibition (at 100.0 µM)
c1ccc2c(c1)sc1c3cnccc3ccc21 | 4 | 15 | 37 | 32% | 29%
Cc1ccc(Cl)cc1NC(=O)OCCN(C)C(=O)Nc1cc(Cl)ccc1C | -26 | -25 | -31 | -39% | -15%
CCCCCCCCCCCC1=NCCO1 | 3 | 9 | 15 | 50% | 99% (active)
COc1cc2cc3c4cc(OC)c(OC)cc4cc[n+]3c(C)c2cc1OC | -27 | -22 | -31 | -26% | -27%
c1ccc(CCN2CCc3ccccc3C2)cc1 | 2 | 10 | 24 | 33% | 29%
CCOC(=O)/C(=C\c1ccc(C#N)cc1)C(C)=O | -4 | 1 | 15 | 95% (active) | 99% (active)
O=C1C(Br)=C(c2ccccc2)O/C1=C/C(=O)c1ccc(Br)cc1 | 3 | 6 | 13 | 28% | 96% (active)
Clc1ccc2c(c1)N(CCCN1CCCC13CCCCC3)c1ccccc1S2 | -2 | -7 | -2 | 0% | 4%
